According to PubChem BioAssay (NCI):
The panel holds about 79,000 compounds, 15% with a hit somewhere; the sample as a whole holds those more often. Cut-off read from the data, not from the text of the source: active = growth inhibition above about 70%; inactive = the rest.

What was measured:
[1] = NCI Yeast Anticancer Drug Screen. Data for the rad50 strain (AID 155);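 note: 0% = growth of vehicle-only cultures of the same strain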; conditions: S. cerevisiae rad50 strain growth inhibition; at 50.0 µM; active compounds read high
Summary of the method: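 Growth of the mutant yeast was measured after compound exposure and referenced to vehicle-treated cultures.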

[2] = NCI Yeast Anticancer Drug Screen. Data for the mec2-1 strain (AID 157); conditions: S. cerevisiae mec2-1 strain, at 50.0 µM, active compounds read high
Summary of the method: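 Test agents were screened against the mec2-1 yeast strain, with defined DNA repair or cell cycle alteration. Growth was scored as inhibition against vehicle-only controls.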

[3] = NCI Yeast Anticancer Drug Screen. Data for the sgs1 mgt1 strain (AID 161);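 note: 0% = growth of cultures given vehicle only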; conditions: S. cerevisiae sgs1 mgt1 strain, at 50.0 µM, active compounds read high
Summary of the method: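 Read-out: growth inhibition vs vehicle controls. Cells: mutant yeast strain deficient in DNA damage repair.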

[4] = NCI Yeast Anticancer Drug Screen. Data for the cln2 rad14 strain (AID 165);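 note: 0% = growth equal to vehicle treated cultures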; conditions: S. cerevisiae cln2 rad14 strain, at 50.0 µM, active compounds read high
Summary of the method: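 Growth of compound-exposed yeast (cln2 rad14 genotype) measured and expressed as inhibition relative to vehicle.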

[5] = NCI Yeast Anticancer Drug Screen. Data for the bub3 strain (AID 167); conditions: S. cerevisiae bub3 mutant strain, at 50.0 µM, active compounds read high
Summary of the method: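 Whole-cell yeast assay. The mutant strain was incubated with compounds, and growth inhibition was determined by comparison with vehicle-treated cells.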

[6] = NCI Yeast Anticancer Drug Screen. Data for the mlh1 rad18 strain (AID 175); conditions: S. cerevisiae mlh1 rad18 strain growth inhibition; at 50.0 µM; active compounds read high
Summary of the method: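 In this whole-cell yeast screen, a strain with altered DNA damage repair is challenged with compound, and its growth is measured against matched vehicle-treated controls.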

Measured: growth inhibition

Nc1ccc(C(=O)Nc2cccc(OCc3nc(N)nc(N)c3-c3ccc(Cl)cc3)c2)cc1
inactive: [1] 16.6% | [2] -6.15% | [3] -16.2% | [4] 16.5% | [5] 2.3% | [6] 13.2%

O=[N+]([O-])c1ccc(C2=NCC=CCO2)cc1
inactive: [1] 18% | [2] 16.2% | [3] 7.55% | [4] -6.55% | [5] 4.5% | [6] 12.8%

CC(C)(C)C1=CC(=N/S(=O)(=O)c2ccccc2)/C(N=[N+]=[N-])=C(Cl)C/1=N\S(=O)(=O)c1ccccc1
inactive: [1] 54.8% | [2] 27.4% | [3] 48.2% | [4] 14% | [5] 23.6% | [6] 39%

NC(=O)C1N=NSC1NC(=O)c1ccc([N+](=O)[O-])cc1 (stereo not drawn)
inactive: [1] 1.8% | [2] -5.6% | [3] -8.9% | [4] 6.65% | [5] -9.15% | [6] 5.45%

O=C(NN1CCCCC1)NN1CCCCC1
inactive: [1] 5.35% | [2] -2.5% | [3] 8.6% | [4] 20.1% | [5] 24% | [6] 18.2%

Nc1ccc2ccc(S(=O)(=O)O)cc2c1
inactive: [1] -17.7% | [2] -19.9% | [3] -31.4% | [4] -23.3% | [5] -8.8% | [6] -17.9%

CC[n+]1c(COCCOc2ccccc2)sc2cc3c(cc21)OCO3
inactive: [1] -23.4% | [2] -11.4% | [3] -0.35% | [4] 12% | [5] 2.55% | [6] -18.1%

O=C(NC(=S)Nc1cccc(Cl)c1)c1ccccc1
inactive: [1] 15.9% | [2] 26.5% | [3] 33.3% | [4] -7.3% | [5] 46.2% | [6] 12.4%

CCOC(=O)Cc1nc2sc(C)c(-c3ccccc3)c2c(=O)[nH]1
inactive: [1] 32.4% | [2] 19.6% | [3] 27.5% | [4] 3.35% | [5] 17.2% | [6] 31.4%

Clc1ccc(-n2cccc2)cc1
inactive: [1] -4.75% | [2] 0.25% | [3] 10.7% | [4] 5.8% | [5] -19.6% | [6] -6.3%

Clc1ccc(-c2nnc(-c3ccccc3)o2)cc1Cl
inactive: [1] -8.4% | [2] -24.8% | [3] -0.4% | [4] 16% | [5] -18.9% | [6] -6.5%

CC1(C)CCC2(CC1)CC[N+](C)(CCC[N+](C)(C)C)CC2
inactive: [1] -26.6% | [2] -8.4% | [3] -10.8% | [4] -11.8% | [5] 8.7% | [6] -11.2%

O=C(/C(=C\c1ccccc1)c1ccccc1)c1ccccc1
inactive: [1] 25.1% | [2] 32.8% | [3] 26.4% | [4] -75.2% | [5] 28.2% | [6] 21.4%

CSC(N)=Nc1c(C)cccc1C
inactive: [1] 3.55% | [2] 22.9% | [3] 5.35% | [4] -4.1% | [5] 2.9% | [6] -16.7%

CN(C)C(=O)C1OC1(C)c1ccccc1 (stereo not drawn)
inactive: [1] -7.75% | [2] -5.25% | [3] -3.35% | [4] -20.9% | [5] -1.3% | [6] -7.95%

COc1ccc(CCn2nccc2C)cc1
inactive: [1] -60.9% | [2] -4% | [3] -4.3% | [4] -17.9% | [5] -9.4% | [6] -18.4%

CCC(=O)OCC[N+](C)(C)C
inactive: [1] -29.2% | [2] -37.6% | [3] -22.9% | [4] -4.25% | [5] -38.5% | [6] -20.9%

OC1c2ccccc2CCCC1N1CCCCC1 (stereo not drawn)
inactive: [1] 41% | [2] 5.35% | [3] 27.8% | [4] 6.75% | [5] 12.1% | [6] 16.9%

O=C1[C@@H](c2ccc(Cl)cc2)[C@H]2CC=C[C@H]2N1O
inactive: [1] 8.65% | [2] -21.4% | [3] -13.8% | [4] 15.4% | [5] -13.4% | [6] -2.25%

O=[N+]([O-])c1c(F)cc(F)cc1F
inactive: [1] -11% | [2] 5.75% | [3] -5.15% | [4] -19.9% | [5] 2.55% | [6] -6.65%

CC(C)C(NCc1c(O)ccc2c(-c3ccccc3)cc(=O)oc12)C(=O)O (stereo not drawn)
inactive: [1] -33.5% | [2] -21.6% | [3] -19% | [4] -12.2% | [5] -35.5% | [6] -10.2%

Cc1cc(NS(=O)(=O)c2ccc(N=[N+]([O-])c3ccc(S(=O)(=O)Nc4cc(C)on4)cc3)cc2)no1
inactive: [1] 10.8% | [2] -30.1% | [3] -6% | [4] 4.7% | [5] -13.2% | [6] -19.6%

O=c1[nH]cc(COCC(F)(F)C(F)(F)C(F)(F)C(F)F)c(=O)[nH]1
inactive: [1] -1.35% | [2] -14.9% | [3] -3.7% | [4] 0.5% | [5] -17.5% | [6] 1.2%

COc1cc(/C=C/C(C)=O)ccc1OP(=O)(O)O
inactive: [1] -22.4% | [2] -24.4% | [3] -29.8% | [4] 0.1% | [5] -32.1% | [6] 7.65%

COc1ccc(C2N(C(C#N)c3ccccc3OC)CCCN2C(C#N)c2ccccc2OC)c(OC)c1 (stereo not drawn)
inactive: [1] 57.1% | [2] 18.3% | [3] 30.3% | [4] 25.4% | [5] -2.55% | [6] 42%

COC(=O)C(=O)c1c(C(=O)OC)nc2nnc(N)n2c1-c1ccc(O)c(OC)c1
inactive: [1] 0.5% | [2] -11.9% | [3] -2.65% | [4] -31.8% | [5] 16.5% | [6] -9.9%

CC(=O)Nc1ccc(C(F)(F)F)cc1
inactive: [1] -5.2% | [2] -7.75% | [3] -15.8% | [4] -3.15% | [5] -7.7% | [6] 13.2%

Cc1ccc(Cl)cc1NC(=O)C(C)Oc1ccccc1 (stereo not drawn)
inactive: [1] 4.45% | [2] -1.85% | [3] -2% | [4] -4.75% | [5] 30.1% | [6] 13.9%

CC(C(=O)c1ccccc1)C(c1ccccc1)N1CCOCC1 (stereo not drawn)
inactive: [1] 2.1% | [2] -7.5% | [3] -16.3% | [4] 3.25% | [5] 6.35% | [6] -5.15%

Cc1ccc2nnc(C)n2c1
inactive: [1] 10.7% | [2] 1.95% | [3] 1.85% | [4] 19.2% | [5] 24.9% | [6] -4.4%

COc1ccc(Br)c(CN2CCc3ccccc32)c1OS(=O)(=O)c1ccc(C)cc1
inactive: [1] 13.8% | [2] -0.3% | [3] 18.7% | [4] 4.1% | [5] 5.45% | [6] 12.4%

CCCCNc1nc(NC2OCC(OC(C)=O)C(OC(C)=O)C2OC(C)=O)c(N=O)c(=O)n1C (stereo not drawn)
inactive: [1] -4% | [2] -21.4% | [3] -4.3% | [4] -28.4% | [5] -12.5% | [6] -2.9%

C[N+]1(C)N=C(c2ccccc2)C=C1[O-]
inactive: [1] 13.4% | [2] -9.75% | [3] -6.65% | [4] -53.9% | [5] -2.5% | [6] -3.85%

CCCC[Si]CCCC
inactive: [1] 14.8% | [2] 10% | [3] 1.1% | [4] 14.6% | [5] 4.5% | [6] 11.2%

CCCC(=O)NC(C)(C)C
inactive: [1] 8.8% | [2] -5.3% | [3] -33.9% | [4] 2.9% | [5] 6.2% | [6] -21%

CC(O)C1OC(n2cnc3c(=S)nc[nH]c32)C(O)C1O (stereo not drawn)
inactive: [1] 7.5% | [2] 15.7% | [3] 0.6% | [4] -98.1% | [5] -4.85% | [6] -13.3%

Cc1cccc(Cl)c1NC(=O)COc1ccc(Cl)cc1
inactive: [1] 5.75% | [2] 5.75% | [3] 38.2% | [4] 1.65% | [5] 30.9% | [6] 26.2%

Nc1ccc(F)cc1C(F)(F)F
inactive: [1] 6.65% | [2] -45% | [3] -4.55% | [4] -7.75% | [5] -8.05% | [6] 23%
